# Assay results as given in PubChem BioAssay (NCATS).
# Inconclusive results are not listed. Entries that show only a call come without a potency. The source made the active and inactive calls. Calls come from the whole dose curve; as a rule, active = well fitted cell-killing curve with a large enough effect; inconclusive = small, poorly fitted or top-dose-only effect, or effect the other way; inactive = flat fitted curve, though single readings scatter.
# Test system: CAOV3
# Experiment: Primary qHTS to identify gynecologic anti-cancer compounds using libraries of approved drugs and bioactive compounds (AID 1345084); note: nearly all actives have a fitted effect of over 55% in size
# Conditions: Gynecologic cancer cell panel viability, ATPlite luminescence, 48 h; series mostly up to 57.5 µM
# Excerpt: National Center for Advancing Translational Sciences [NCATS] Assay Overview: Chemotherapeutic drug responses vary from cancer to cancer and from patient to patient. These variations could be caused by a number of factors including patient genomic background, tumor mutations, tumor heterogeneity, and aspects of drug treatment. Chemotherapeutic drug resistance is also a common issue and can lead to ineffective treatment and patient death. Here we have profiled the cell killing effects of thousands of compounds to characterize the responses in three gynecological cancers, identify cancer-selective compounds, and understand the diversity of responses to these compounds from pan-cancer suppressors to single cell line selective compounds. In this assay, we screened a 7,914 compound drug library that included approved drug and bioactive compounds in six ovarian, three cervical, and […] placental cancer cell lines using the ATPlite assay for cell viability. […] The cervical cancer cell lines included HeLa, Ca Ski, and C-33 A. The placental cancer cell lines included JEG-3. HEK 293T cells were used as the control cell line to determine the selectivity index. ATPlite is a luminescence based assay reliant on the conversion of a luciferase substrate to light in the presence of ATP. As a cytotoxic compound will suppress growth and decrease the number of cells, the concentration of ATP will decrease, and less light signal will be detected in the well.
# Assay Protocol Summary: 1,000 cells in 4 uL of media were dispensed into white, solid bottom 1536-well plates using a Multidrop Combi (Thermo Scientific). The Assay plates were incubated for 16 hours at 37 C with 5% CO2 in assay plates, followed by the addition of 23 nL of DMSO or drug dissolved in DMSO. Each compound was assayed in five concentrations (0.092, 0.46, 2.3, 11.5, and 57.5 uM), using the automated Wako 1536 Pin Tool workstation and incubated at 37 C with 5% CO2 48 hours. 4 uL of ATPlite, the ATP monitoring reagent, was then added to the each well of the assay plates using the Multidrop Combi reagent dispenser followed by incubation for 15 minutes at room temperature. The resulting luminescence was measured using the ViewLux plate reader.
# Potency is the fitted concentration of half-maximal effect.
row,Compound,Potency
1,Cc1coc2c1C(=O)C(=O)c1c-2ccc2c(C)cccc12,inactive
2,c1cncc(CN2CCC(n3ncc4c(N5CCOCC5)nc(-c5ccc6[nH]ccc6c5)nc43)CC2)c1,28.2 µM (active)
3,O=C(Nc1cc2cc[nH]c2cn1)c1ccccc1,1.78 µM (active)
4,O=C(Nc1ccc(Oc2ccnc3[nH]ccc23)c(F)c1)c1cccn(-c2ccc(F)cc2)c1=O,inactive
5,Cc1cn([C@@H]2O[C@H](CO)[C@@H](O)[C@H]2F)c(=O)[nH]c1=O,inactive
6,c1ccc2c(Oc3nc(Nc4ccc(N5CCOCC5)cc4)c4ncn(C5CCCCC5)c4n3)cccc2c1,inactive
7,CCC[C@H]1C[C@H](C(=O)N[C@@H]([C@@H]2O[C@@H](SC)[C@@H](O)[C@@H](O)[C@@H]2O)[C@H](C)Cl)N(C)C1,inactive
8,Cn1cnc2c(F)c(Nc3ccc(Br)cc3F)c(C(=O)NOCCO)cc21,inactive
9,C[C@H]1[C@@H](OC(=O)CCC(=O)O)O[C@@H]2O[C@@]3(C)CC[C@@H]4[C@H](C)CC[C@@H]1[C@@]24OO3,inactive
10,CC(C)n1cnc2c(NCCc3ccc(O)cc3)nc(-c3csc4ccccc34)nc21,inactive
11,CCOC(=O)[C@@H](N)Cc1ccc(-c2cc(O[C@H](c3ccc(Cl)cc3-n3ccc(C)n3)C(F)(F)F)nc(N)n2)cc1,inactive
12,Oc1ccc([C@@H]2Oc3ccc(O)cc3[C@@H]3CCC[C@@H]32)cc1,inactive
13,C=CC(=O)Nc1ccc2ncnc(Nc3ccc(OCc4cccc(F)c4)c(Cl)c3)c2c1,35.5 µM (active)
14,Cc1ccccc1C(=O)Nc1ccc(C(=O)N2CCCC(O)c3cc(Cl)ccc32)c(C)c1 (stereo not drawn),inactive
15,CN(C)CC(=O)N1CCC(c2ccc(NC(=O)c3ncc(C#N)[nH]3)c(C3=CCCCC3)c2)CC1,inactive
16,CCn1c(=O)c2c(nc(C=Cc3ccc(OC)c(OC)c3)n2C)n(CC)c1=O,inactive
17,N[C@H]1CN(c2c(F)cc3c(=O)c(C(=O)O)cn(C4C[C@@H]4F)c3c2Cl)CC12CC2 (stereo partly drawn),inactive

row,Compound,Potency
1,CC(O)(C#Cc1ccc2c(c1)N(c1nc(N)ncc1Cl)CC2)c1nccs1 (stereo not drawn),inactive
2,CCCCOc1ccc(C(=O)Nc2ccc(F)cc2F)cc1,inactive
3,CC(C)C[C@H](NC(=O)[C@@H](NC(=O)c1cccc(-c2ccccc2)n1)[C@@H](C)O)B(O)O,0.282 µM (active)
4,COc1ccc(S(=O)(=O)Nc2cccnc2Nc2ccc(O)cc2)cc1,inactive
5,CC1(C)O[C@@H]2C[C@H]3[C@@H]4CCC5=CC(=O)C=C[C@]5(C)[C@@H]4[C@@H](O)C[C@]3(C)[C@]2(C(=O)CO)O1,inactive
6,CCN(CC)Cc1ccc2cc(COC(=O)Nc3ccc(C(=O)NO)cc3)ccc2c1,7.94 µM (active)
7,CS(=O)(=O)N1CCc2c(-c3cnc(N)nc3)nc(N3CCOCC3)nc21,inactive
8,C[C@H](O)[C@@H]1C(=O)N2C(C(=O)O)=C(S[C@@H]3CN[C@H](CNS(N)(=O)=O)C3)[C@@H](C)[C@@H]12,inactive
9,Cc1cnc(Nc2ccc(CN3CCOCC3)cc2)nc1Nc1cccc(S(=O)(=O)NC(C)(C)C)c1,7.94 µM (active)
10,C[N+]1(C)[C@@H]2C[C@@H](OC(=O)C(O)(c3cccs3)c3cccs3)C[C@H]1[C@@H]1O[C@@H]12,inactive
11,CC1=C(C(=O)Nc2cc3cn[nH]c3cc2F)C(c2ccc(Cl)cc2F)N=C(c2ccnc(Cl)c2)N1 (stereo not drawn),inactive
12,Cc1ccc(-n2[nH]c(C)c(N=Nc3cccc(-c4cccc(C(=O)O)c4)c3O)c2=O)cc1C,inactive
13,Nc1ccn(C2CO[C@H](CO)O2)c(=O)n1 (stereo partly drawn),inactive
14,O=C(O)c1ccc(Nc2ncc3c(n2)-c2ccc(Cl)cc2C(c2c(F)cccc2F)=NC3)cc1,inactive
15,FC(F)(F)c1ccc(Nc2nc3ccc(Oc4ccnc(-c5ncc(C(F)(F)F)[nH]5)c4)cc3[nH]2)cc1,inactive
16,CN1CCc2c(c3ccccc3n2Cc2ccc(C(=O)NO)cc2)C1,inactive
